Compound activity: PubChem, several laboratories
Calb FLC – affects C. albicans growth with fluconazole; C. albicans CaCi-2 (fluconazole-resistant clinical isolate) + fluconazole, Alamar Blue growth, 48 h; growth inhibition, % (concentration not given with the values); 0.57% of 300,000 active;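 active means growth inhibition above about 58% in most replicates, limit read from the data, passing the limit was not always enough; inconclusive means exactly half the replicates above a set limit; inactive means most replicates below a set limit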;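 further: all wells also contain fluconazole at 8 µg/ml as a sub-toxic cotreatment; 0% = median of DMSO wells and 100% = median of geldanamycin control wells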
tim10-1 inh – tim10-1 yeast growth inhibition; S. cerevisiae tim10-1 ts strain growth, BacTiter-Glo, 24 h; inhibition, % at 20 µM; 2.2% of 330,000 active; AID 463190;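 active means inhibition of at least 40%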;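 further: mutant grown at 25 °C; 0% = DMSO wells with yeast and 100% = wells holding no yeast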
tim23-1 inh – inhibits growth of tim23-1 mutant yeast; S. cerevisiae tim23-1 growth, BacTiter-Glo luminescence, 24 h; AID 463212; inhibition, % at 20 µM; 1.3% of 330,000 active;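 active means growth inhibition of the mutant yeast at or above 50%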;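 further: temperature-sensitive mutant grown at 25 °C; plate controls were DMSO-treated mutant yeast for no effect and medium wells lacking yeast for full effect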
SKKanGAS inh – inhibitors of SKKanGAS S. pyogenes growth in kanamycin (SK-promoter or general growth effect) | BacTiter-Glo, 6 h | inhibition, % at 7.5 µM | 1.3% of 300,000 active;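 active means mean replicate score, as percent of positive control median, at least 50; inconclusive means mean below 50 but one replicate at or above 50; inactive means mean and every replicate below 50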;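 further: strain carries kanamycin resistance gene driven by streptokinase promoter and grows in 40 µg/ml kanamycin; loss of luminescence reflects streptokinase promoter inhibition or plain growth inhibition; 0% = median of DMSO wells and 100% = positive control at its reference dose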
TIM10 inh – TIM10 yeast growth inhibition; S. cerevisiae TIM10 strain growth, BacTiter-Glo luminescence, 24 h; inhibition, % at 10 µM; 1.4% of 330,000 active;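 active means inhibition of 40% or more at the single tested concentration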;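 further: wild-type TIM10 isogenic control strain grown at permissive 25 °C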
PfHsp90 yeast 2 – growth inhibition of yeast expressing Plasmodium Hsp90 | S. cerevisiae expressing PfHsp90, BacTiter-Glo ATP, 48 h; yeast lacking PDR1 and PDR3 efflux regulators | inhibition, % at 9.4 µM | 0.32% of 310,000 active;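 active means every replicate shows inhibition above about 80%, whatever the replicate mean, limit read from the data; inconclusive means mean inhibition reaches the set limit but some replicate falls short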;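 further: 0% = DMSO neutral controls and 100% = 20 µM radicicol positive controls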
TIM10 conf – confirmation of TIM10 yeast growth inhibitors; inhibition, % at 10 µM; AID 463215; 63% of 4,600 active; S. cerevisiae tim10 strain growth, BacTiter-Glo luminescence, 24 h; shares compounds with TIM10 inh;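 active means inhibition of yeast growth at or above a set limit in either of two replicates at 10 µM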;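 further: this counterscreen used the strain with wild-type TIM10; 0% = yeast with DMSO and 100% = medium wells lacking yeast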
* hit, by the source's call; ! = not confirmed by another sample. Hits are enriched below; roughly 4.7% of the tested compounds scored in any of these assays.

How did Cc1nn(CC(=O)NCCc2cccs2)c(=O)c2cc3ccccc3n12 do in these assays?
Calb FLC: 1.6; tim10-1 inh: 4.7; tim23-1 inh: 2.8; SKKanGAS inh: 5.3; TIM10 inh: -12.5; PfHsp90 yeast 2: 2.5

Results for COc1ccc(CNC(=O)C2CCCN(S(=O)(=O)c3ccc(-n4cnnn4)cc3)C2)cc1 (stereo not drawn) ?
Calb FLC: -7.1; tim10-1 inh: -15.6; tim23-1 inh: -4.2; SKKanGAS inh: 0.1; TIM10 inh: 15.9; PfHsp90 yeast 2: -14.4

Results for CSc1ccc2c(c1)N(CCC1CCCCN1C)c1ccccc1S2 (stereo not drawn) ?
tim10-1 inh: 23.0; tim23-1 inh: 17.0; SKKanGAS inh: 11.0; TIM10 inh: 52.5*; PfHsp90 yeast 2: -5.7; TIM10 conf: 29.1

What do the screens show for `O=c1ccn(C2CCCO2)c(=O)[nH]1` (stereo not drawn)?
PfHsp90 yeast 2: -3.0

Results for O=C(CNc1ccc(F)cc1)N/N=C/c1c(O)ccc2ccccc12 ?
Calb FLC: 34.1; tim10-1 inh: -7.6; tim23-1 inh: 39.2; SKKanGAS inh: 96.2*; TIM10 inh: 44.3*; PfHsp90 yeast 2: -3.2; TIM10 conf: 41.8*

What do the screens show for `O=C1CCNc2cc3ccccc3cc21`?
Calb FLC: 29.8; tim10-1 inh: 31.7; tim23-1 inh: 14.4; SKKanGAS inh: -5.6; TIM10 inh: 42.1*; PfHsp90 yeast 2: 13.3; TIM10 conf: 30.9

What do the screens show for `COc1ccc2cc3[n+](cc2c1OC)CCc1cc2c(cc1-3)OCO2`?
Calb FLC: 70.7; tim10-1 inh: 39.1; tim23-1 inh: 12.0; SKKanGAS inh: 6.5; TIM10 inh: 51.0*!; PfHsp90 yeast 2: -3.4; TIM10 conf: 30.2

What do the screens show for `Cc1cccc(C)c1N/C=C/c1onc(C)c1[N+](=O)[O-]`?
Calb FLC: -3.4; tim10-1 inh: 1.7; tim23-1 inh: 1.5; SKKanGAS inh: -2.3; TIM10 inh: -7.5; PfHsp90 yeast 2: 12.9

How did O=C(N/N=C/c1cc([N+](=O)[O-])ccc1O)NC12CC3CC(CC(C3)C1)C2 do in these assays?
Calb FLC: 33.9; tim10-1 inh: 34.6; tim23-1 inh: 34.5; SKKanGAS inh: 6.8; TIM10 inh: 43.2*; PfHsp90 yeast 2: 13.2; TIM10 conf: 30.9

What do the screens show for `COc1ccc(S(=O)(=O)n2nc(OC(=O)c3ccccc3Br)cc2N)cc1`?
Calb FLC: -14.5; tim10-1 inh: 35.4; tim23-1 inh: 29.9; SKKanGAS inh: 13.3; TIM10 inh: 50.0*; PfHsp90 yeast 2: 6.6; TIM10 conf: 18.6

How did Cc1ccc(/C=C/C(=O)N2CCN(S(=O)(=O)c3c(C)c(C)cc(C)c3C)CC2)o1 do in these assays?
Calb FLC: -1.7; tim10-1 inh: 26.1; tim23-1 inh: 30.2; SKKanGAS inh: 10.6; TIM10 inh: 40.9*; PfHsp90 yeast 2: -26.0; TIM10 conf: -17.8

What do the screens show for `CC(C)Oc1ccc(C(=O)Nc2ccc(N(C)C)cc2)cc1`?
Calb FLC: -13.1; tim10-1 inh: 14.5; tim23-1 inh: 24.2; SKKanGAS inh: 2.6; TIM10 inh: 50.1*; PfHsp90 yeast 2: 9.0; TIM10 conf: -22.0

What do the screens show for `c1ccc(Nc2nc(NCc3ccco3)c3ccccc3n2)cc1`?
Calb FLC: -3.7; tim10-1 inh: -43.8; tim23-1 inh: -22.7; SKKanGAS inh: 6.6; TIM10 inh: -2.1; PfHsp90 yeast 2: 14.1

How did O=C(NCCNC(=O)Oc1cccc2ccccc12)Oc1cccc2ccccc12 do in these assays?
PfHsp90 yeast 2: -8.2

What do the screens show for `Cc1ccccc1Nc1nc(Nc2ccccc2C)nc(SC2=NCCS2)n1`?
Calb FLC: 1.2; tim10-1 inh: 30.6; tim23-1 inh: 33.1; SKKanGAS inh: 11.8; TIM10 inh: 42.0*; PfHsp90 yeast 2: -19.6; TIM10 conf: 45.2*

How did COc1ccc(-c2cc(C(F)F)n3ncc(C(=O)NCC4CCCO4)c3n2)cc1 (stereo not drawn) do in these assays?
Calb FLC: -3.1; tim10-1 inh: 22.6; tim23-1 inh: 20.6; SKKanGAS inh: -0.7; TIM10 inh: 45.2*; PfHsp90 yeast 2: -2.8; TIM10 conf: 34.1*

How did Cc1ccc(C)c(OCC(=O)Nc2cccc(S(=O)(=O)NC3=NCCCCC3)c2)c1 do in these assays?
Calb FLC: -5.6; tim10-1 inh: 20.6; tim23-1 inh: 11.6; SKKanGAS inh: -16.5; TIM10 inh: 3.3; PfHsp90 yeast 2: -10.4

What do the screens show for `Cc1cc(C)c(NC(=S)NCCCSC2CCCCC2)c(C)c1`?
Calb FLC: -13.9; tim10-1 inh: 34.5; tim23-1 inh: 18.2; SKKanGAS inh: 9.5; TIM10 inh: 42.3*; PfHsp90 yeast 2: -8.3; TIM10 conf: 26.6

How did Cc1ccc(NC(=S)NNC(=S)Nc2ccc(C)cc2)cc1 do in these assays?
PfHsp90 yeast 2: -10.4

What do the screens show for `Cc1nc2ccccc2c(N)c1C(=O)/C=C/c1ccccc1`?
Calb FLC: 30.5; tim10-1 inh: 3.8; tim23-1 inh: 31.8; SKKanGAS inh: 0.1; TIM10 inh: 4.0; PfHsp90 yeast 2: -3.0

How did CCC(C)(C(=O)NC1CCCC1)N(Cc1cccs1)C(=O)Cc1cccs1 (stereo not drawn) do in these assays?
Calb FLC: 0.7; tim10-1 inh: 22.9; tim23-1 inh: 20.6; SKKanGAS inh: 13.7; TIM10 inh: 45.1*; PfHsp90 yeast 2: 5.9; TIM10 conf: 15.5

What do the screens show for `CSc1nc(NCc2ccco2)c2ccccc2n1`?
Calb FLC: 5.6; tim10-1 inh: 37.9; tim23-1 inh: 15.5; SKKanGAS inh: 3.3; TIM10 inh: 40.1*; PfHsp90 yeast 2: -7.8; TIM10 conf: 22.1

What do the screens show for `CC(C)(C)NC(=O)C(c1ccc(O)cc1)N(C(=O)CCC(=O)Nc1nccs1)c1ccc(F)cc1` (stereo not drawn)?
Calb FLC: -3.2; tim10-1 inh: 14.3; tim23-1 inh: 7.7; SKKanGAS inh: -0.4; TIM10 inh: -5.2; PfHsp90 yeast 2: -17.3

What do the screens show for `Cc1ccccc1-c1noc(N)c1C#N`?
Calb FLC: 0.4; tim10-1 inh: 38.5; tim23-1 inh: 24.0; SKKanGAS inh: 2.3; TIM10 inh: 31.0; PfHsp90 yeast 2: 32.9

How did O=C1c2ccccc2NC(c2ccc(-c3ccc(F)cc3)o2)N1O (stereo not drawn) do in these assays?
tim10-1 inh: 4.7; tim23-1 inh: 18.6; TIM10 inh: -4.0; PfHsp90 yeast 2: -10.7

What do the screens show for `CC1CCCC(NC(=O)CCC(=O)N2CCOc3ccccc32)C1C` (stereo not drawn)?
Calb FLC: -3.6; tim10-1 inh: 11.2; tim23-1 inh: 10.4; SKKanGAS inh: -4.0; TIM10 inh: 6.5; PfHsp90 yeast 2: 14.2
